Lassa entry inh = qHTS for Inhibitors of binding or entry into cells for Lassa Virus | Lassa virus pseudotype entry inhibition, cell reporter | Potency, µM (titrated, usually from 37.9 µM), usual class: inhibitors | 300,000 compounds, 1.2% hits | AID 540256, 2011; calls by dose curve; tested in HEK293 cells; further: nearly all actives have a fitted effect of over 50% in size
Shiga toxin inh = A qHTS for Small Molecule Inhibitors of Shiga Toxin | inhibition, % at 38.7 µM | Vero cells, Shiga toxin protein synthesis inhibition reporter | AID 2315, 2010 | 290,000 compounds, 9.2% hits; in the data active means inhibition mostly above about 28%, no sharp cut-off; inactive means mostly below about 43%
Marburg entry inh = qHTS for inhibitors of binding or entry into cells for Marburg Virus. Marburg virus pseudotyped entry inhibition, cell reporter. Potency, µM (doses to about 37.8 µM), usual class: inhibitors. 300,000 compounds, 1.8% hits; calls by dose curve; tested in HEK293 cells
CHX counter = Cycloheximide Counterscreen for Small Molecule Inhibitors of Shiga Toxin | cell reporter, cycloheximide protein synthesis inhibition counterscreen | 300,000 compounds, 12% hits | AID 2314, 2010 | max response, %; in the data active means max response mostly above about 13%, no sharp cut-off; inactive means mostly below about 14%; further: read at 38.3 µM for the half of the compounds with a filed dose
Large screens that a line does not name were inactive. Shown are actives, neighbours in structure and some others; about 12% of the full set was active somewhere.

CC(OC(=O)c1cc(=O)[nH]c2ccccc12)c1ccccc1 (stereo not drawn)	Lassa entry inh inconclusive, Shiga toxin inh 70, CHX counter 32
Cn1c(-c2ccc([N+](=O)[O-])cc2)nc2ccccc21	Marburg entry inh inconclusive
Cc1ccc(CCNC(=O)c2sc3nc4n(c(=O)c3c2C)CCC4)cc1	none (no result: Lassa entry inh, Marburg entry inh)
COc1cccc(-c2nc(CS(=O)CC(=O)NC3CCCCC3)c(C)o2)c1 (stereo not drawn)	none (no result: Lassa entry inh, Marburg entry inh)
Oc1c(Cl)cc(Cl)cc1C=Nc1ccc2c(c1)OCCO2	Lassa entry inh inconclusive, Shiga toxin inh 116.7, CHX counter 68.2
O=C(Oc1ccc2ccc(O)cc2c1)C1CCCCC1	none
O=C(Nc1cccc(-c2nc3cccnc3s2)c1)c1cccc(Br)c1	none (no result: Shiga toxin inh, CHX counter)
O=C(NCCCn1ccnc1)c1cc(C2CC2)on1	none (no result: Lassa entry inh, Marburg entry inh)
Cn1cccc1CC(=O)N/N=C\c1c2ccccc2cc2ccccc12	none
CCCCCc1nc2c(c(=O)c3ccccc3n2C)c(=O)n1C1CCCCCC1	Lassa entry inh 16µM, Marburg entry inh inconclusive
C/C(=N\Nc1nc2ccc(Cl)cc2o1)c1ccccc1	Shiga toxin inh 73.5, Marburg entry inh inconclusive, CHX counter 26.7
Cc1ccc(-c2csc3nc(C)n(-n4c(C)ccc4C)c(=O)c23)o1	Marburg entry inh inconclusive
COc1ccc(/C=N/Nc2nnc(-c3ncc[nH]3)c3ccccc23)cc1	Shiga toxin inh 78, CHX counter 25
CSc1ccccc1NC(=O)c1ccc(Br)o1	Shiga toxin inh 45, CHX counter 36
CC(=O)c1ccc(N2CCN(C(=O)C3CCCN(S(=O)(=O)c4cnc[nH]4)C3)CC2)cc1 (stereo not drawn)	CHX counter 22
COc1ccc(N2CCN(CCCn3c(=S)[nH]c4ncccc4c3=O)CC2)cc1	Lassa entry inh inconclusive, Marburg entry inh 4.11µM
CN1CCN(C(=O)c2cc(-c3ccco3)on2)CC1	Lassa entry inh inconclusive, Marburg entry inh inconclusive, CHX counter 15
Cn1cc([N+](=O)[O-])c(C(=O)N/N=C\c2c[nH]c3ccccc23)n1	none
Cn1c(=O)oc2cc(S(=O)(=O)N3CCCC(C(=O)NCCc4ccccc4)C3)ccc21 (stereo not drawn)	none (no result: Shiga toxin inh, CHX counter)
c1cc2c(cnc3cscc32)s1	CHX counter 16.3
O=C(CCn1cnc2ccccc21)N/N=C/c1ccccc1O	Lassa entry inh inconclusive, Shiga toxin inh 60.2, Marburg entry inh inconclusive, CHX counter 24.0
O=C(Cc1cccs1)Nc1nc(-c2ccc(F)cc2F)cs1	Lassa entry inh 1.64µM, Marburg entry inh inconclusive
CN(/N=C/c1ccc([N+](=O)[O-])o1)c1ccccc1	CHX counter 33
Cc1ccc(CCC(=O)Nc2ccc(C)c(C)c2)o1	CHX counter 19 (no result: Lassa entry inh, Marburg entry inh)
O=C(Nc1ccc(Cl)cc1)C1CCN(S(=O)(=O)c2ccc(Br)s2)CC1	Lassa entry inh inconclusive (no result: Shiga toxin inh, CHX counter)
CCCOc1ccc(-c2nc3ccccc3c(=O)o2)cc1	Lassa entry inh inconclusive (no result: Shiga toxin inh, CHX counter)
CCc1ccc(C(=O)N2CCN(c3ccc(NC(=O)c4ccco4)cc3)CC2)cc1	Lassa entry inh inconclusive
CCOc1ccc(N(CC(=O)N/N=C/c2ccc(OC(C)C)cc2)S(C)(=O)=O)cc1	none
O=C(O)CC1=C(Nc2ccccc2)C(=O)N(c2ccccc2)C1c1ccc(F)cc1 (stereo not drawn)	Shiga toxin inh 99, CHX counter 52
CCCCOc1ccc(Cl)cc1CSc1n[nH]c(C)n1	Marburg entry inh 0.206µM
CC(=O)Nc1ccc(NC(=O)CCc2ccc(C)o2)cc1	none (no result: Lassa entry inh, Marburg entry inh)
COC(=O)c1ccc(C2NC(=S)N(c3ccccc3)C(C)=C2C(=O)Nc2ccccc2OC)cc1 (stereo not drawn)	Lassa entry inh 6.51µM, Marburg entry inh inconclusive
O=C(Oc1ccc(-c2cnc3ccccc3n2)cc1)c1cccc([N+](=O)[O-])c1	Shiga toxin inh 41.4, CHX counter 25.6
CN(C)CCCCOc1ccccc1-c1ccccc1	Lassa entry inh inconclusive, Marburg entry inh 13µM
CCN(CC)C1CCN(C(=O)c2cc(COc3ccc(F)cc3Cl)on2)C1 (stereo not drawn)	none (no result: Lassa entry inh, Marburg entry inh)
CC1CC(C)CN(C(=O)C2CCN(C(=O)Nc3ccccc3)CC2)C1 (stereo not drawn)	none (no result: Shiga toxin inh, CHX counter)
COC(=O)c1ccc(Nc2ncnc3c2cnn3C)cc1	none (no result: Shiga toxin inh, Marburg entry inh, CHX counter)
Cc1c(Cl)cccc1NC(=S)N1CCCN(Cc2ccc(F)cc2)C1	Marburg entry inh 4µM
CN(C(=O)c1ccc2c(c1)CCO2)C(C)(C)C	none
O=[N+]([O-])c1ccc(S(=O)(=O)NNC(=S)NCCc2ccccc2)cc1	none (no result: Lassa entry inh, Marburg entry inh)
O=C(N/N=C/c1ccccn1)c1ccco1	Shiga toxin inh 71, CHX counter 47
Cc1cc(C)c(NC(=O)CCc2c(C)noc2C)c(C)c1	none (no result: Shiga toxin inh, CHX counter)
S=C(NCc1ccco1)Nc1ccc(N2CCOCC2)cc1	CHX counter 20.2
O=[N+]([O-])c1ccc2c(c1)S(=O)(=O)C=C2	Lassa entry inh 3.26µM, Marburg entry inh inconclusive
Cc1nn(C(C)(C)C)c(N)c1-c1ccccc1	none
Cc1ccccc1NC(=O)c1ocnc1C	none (no result: Lassa entry inh, Marburg entry inh)
O=C(Nc1ccc(Oc2cccnc2)cc1)c1ccccc1F	Marburg entry inh inconclusive, CHX counter 26
O=C(c1ccc(C#CC2(O)CCCCC2)cc1)N1CCN(C(c2ccccc2)c2ccccc2)CC1	Lassa entry inh inconclusive, Marburg entry inh inconclusive, CHX counter 21.3
CCOCC(=O)Nc1cccc(OC)c1	CHX counter 15.5
Cc1cc(C(C)(C)C)c(O)c(C)c1CC1=NCCN1	Marburg entry inh 15.8µM
NC(=S)N/N=C1\CC(n2nnnc2-c2ccccc2Cl)C2COC1O2 (stereo not drawn)	Marburg entry inh inconclusive
Cc1ccc(/C=N/NC(=O)Cc2cccs2)o1	none
Oc1ccc(N=Nc2ccc3c(c2)OCCO3)c2ncccc12	Shiga toxin inh 95, CHX counter 48 (no result: Lassa entry inh, Marburg entry inh)
Cc1ccn2c(C(=O)N/N=C/c3ccc(CNC(=O)C(=O)Nc4ccc(C)c(C)c4)o3)c(C)nc2c1	none (no result: Lassa entry inh, Marburg entry inh)
O=C(CN1C(=O)COc2ccccc21)N1CCOCC1	none (no result: Lassa entry inh, Marburg entry inh)
N=c1ccn(Cc2c(Cl)cccc2Cl)cc1	Marburg entry inh inconclusive
Cc1nc2n(c(=O)c1CCN1CCC(c3noc4cc(F)ccc34)CC1)CCCC2O (stereo not drawn)	none (no result: Shiga toxin inh, CHX counter)
CCNc1nc(NCC)n2c(SC(C(=O)Nc3cc(C)ccc3C)c3ccccc3)nnc2n1 (stereo not drawn)	none
Clc1ccc(C2=NNC(=NCc3ccccc3)SC2)cc1	Shiga toxin inh 74, Marburg entry inh inconclusive
O=C(/C(Cl)=C/Nc1ccc(Br)cn1)C(F)(F)F	CHX counter 16 (no result: Lassa entry inh, Marburg entry inh)
CCOc1ccc(/C=N/Nc2ccccn2)cc1OC	Shiga toxin inh 110, CHX counter 39
CCOc1ccc(NC(=O)CSc2ncn[nH]2)cc1	CHX counter 18
COC(=O)[C@@]1(Cc2ccc(OC)cc2)[C@H]2c3cc(C(=O)N(C)C)n(CCc4ccc(OC)c(Br)c4)c3C[C@H]2CN1C(=O)c1ccccc1	Lassa entry inh inconclusive, Marburg entry inh inconclusive
C/C=C/c1ccc(OCC(=O)OCc2csc(CC(=O)Nc3ccccc3C)n2)c(OC)c1	none
